Results published in PubChem BioAssay AID1631 (National Center for Advancing Translational Sciences (NCATS), 2009).
In all, about 260,000 compounds went through this assay and about 890 (0.34%) were called active. Entries that show only a call come without a potency. Roughly 1% stayed inconclusive and do not appear here. The call rests on the fitted dose curve; in most records, active means well fitted activation curve with a large enough effect; inconclusive means small, poorly fitted or top-dose-only effect; inactive means no such curve, though single readings can be large or run the other way. Many of the other results were omitted from the sample, so actives are more common in it than they were.

Molecular target: Pyruvate kinase PKM (Homo sapiens) (UniProt P14618)
Test: qHTS Assay for Activators of Human Muscle isoform 2 Pyruvate Kinase; further: nearly all actives have a fitted effect of over 55% in size
Conditions: purified PKM2, Kinase-Glo ATP luminescence; Potency: activation; series mostly up to 57.5 µM
Method in brief: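 Purified hPK-M2 (>95%) run at intermediate activity with 0.1 mM ADP and 0.5 mM PEP in 50 mM imidazole pH 7.2, KCl, MgCl2; 1 h room temperature. ATP formed read by Kinase-Glo luminescence; normalized to uninhibited and no-enzyme controls.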
Potency means the concentration at half of the fitted maximal effect.

Sequence of Pyruvate kinase PKM (Homo sapiens) (P14618 whole entry, looked up, canonical isoform): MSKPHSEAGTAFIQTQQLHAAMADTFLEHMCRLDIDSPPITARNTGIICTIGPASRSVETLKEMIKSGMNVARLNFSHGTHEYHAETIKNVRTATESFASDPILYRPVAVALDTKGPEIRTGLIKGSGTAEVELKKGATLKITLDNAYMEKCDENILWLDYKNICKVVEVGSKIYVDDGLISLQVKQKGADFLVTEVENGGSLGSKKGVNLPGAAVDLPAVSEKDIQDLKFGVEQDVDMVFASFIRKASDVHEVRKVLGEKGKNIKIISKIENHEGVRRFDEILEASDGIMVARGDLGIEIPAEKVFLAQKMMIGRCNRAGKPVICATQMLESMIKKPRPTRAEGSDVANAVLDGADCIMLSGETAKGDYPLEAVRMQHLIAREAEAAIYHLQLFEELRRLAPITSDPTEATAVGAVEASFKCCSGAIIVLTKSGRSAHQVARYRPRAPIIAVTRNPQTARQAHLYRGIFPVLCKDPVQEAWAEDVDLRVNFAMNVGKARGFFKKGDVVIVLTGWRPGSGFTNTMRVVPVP

| Compound | Potency | activation |
| --- | --- | --- |
| CC(C)c1ccc(NC2CCCN(C(=O)c3ccncc3)C2)cc1 (stereo not drawn) | inactive | – |
| CCCn1c(C2CCCN2c2nc(-c3ccc(C)cc3)cs2)nc2cc(Cl)c(N3CCCCC3)cc21 (stereo not drawn) | inactive | – |
| CN(NS(=O)(=O)c1cccs1)c1ncc(C(F)(F)F)cc1Cl | inactive | – |
| CCOc1ccc(NS(=O)(=O)c2ccc(OCC(=O)NCCCOC)cc2)cc1 | inactive | – |
| O=C(Cc1ccc(Cl)c(Cl)c1)Nc1ccc(SC(F)F)cc1 | inactive | – |
| O=C(NCc1ccc(Cl)cc1)c1cc2c(nc3sccn32)s1 | inactive | – |
| Nc1c(Cl)cc(-c2csc(N3CCCC3c3nc4cc(Cl)c(Cl)cc4n3CCOCCO)n2)cc1Cl (stereo not drawn) | inactive | – |
| C=CCn1c(SCC(=O)NCC2CCCO2)nc2sc(C)c(C)c2c1=O (stereo not drawn) | inactive | – |
| CCOC(=O)C1(CCOc2ccccc2)CCN(Cc2cc(OC)cc(OC)c2)CC1 | inactive | – |
| CC1CCN(C2=NC(=O)/C(=C/c3ccc(O)cc3)S2)CC1 | – | -2.26% [at 11.5 µM, 0% is enzyme alone, no compound] (inactive) |
| O=C(c1cc(C(=O)N2CCN(c3ccc(F)cc3)CC2)cc([N+](=O)[O-])c1)N1CCN(c2ccc(F)cc2)CC1 | inactive | – |
| C=CCNC(=S)/N=c1/ccccn1Cc1ccccc1 | inactive | – |
| COc1cc(/C=N/Nc2nc3ccccc3s2)ccc1O | inactive | – |
| COc1ccc(CN2CCCC(N3CCc4ccccc4C3)C2)c(O)c1 (stereo not drawn) | inactive | – |
| COc1ccccc1CN1CCN(C(c2ccccc2)c2ccccc2)CC1 | inactive | – |
| CCC(C)(C)NC(=O)C(c1ccc(O)cc1)N(Cc1ccco1)C(=O)CCC(=O)Nc1ccccn1 (stereo not drawn) | inactive | – |
| COC(=O)COc1ccc(S(=O)(=O)Nc2ccc(NC(C)=O)cc2)cc1 | inactive | – |
| COc1ccccc1CCNS(=O)(=O)c1cn(C)nc1C | inactive | – |
| Cc1ccccc1-c1nnn(CC(=O)c2ccc(S(=O)(=O)N3CCCC3)cc2)n1 | 7.94 µM (active) | – |
| COC(=O)CN1C(=O)[C@H]2[C@@H](C3CC3)N3C(=O)CN(Cc4ccc(-c5ccccc5)cc4)C(=O)[C@@]3(Cc3ccccc3)[C@H]2C1=O | inactive | – |
| C=CCNC(=O)CSc1nc2scc(-c3ccco3)c2c(=O)n1CC=C | inactive | – |
| CCC1CCCCN1C(=S)Nc1ccc(S(=O)(=O)Nc2ncccn2)cc1 (stereo not drawn) | inactive | – |
| Cc1ccc(C(=O)c2coc3ccc(O)c(CN(C)C)c23)cc1 | inactive | – |
| Clc1cccc(Cl)c1OCCOCCNCc1ccccc1 | inactive | – |
| CCOc1ccccc1NC(=S)NC(=O)CCc1ccccc1 | inactive | – |

| Compound | Potency | activation |
| --- | --- | --- |
| CCn1c(SCc2cc(=O)n3ccsc3n2)nc2ccccc21 | inactive | – |
| Cc1nc(SCC(=O)Nc2cc(C)on2)c2c(C)c(C)sc2n1 | inactive | – |
| CCN1C(=S)N[C@@H](CCc2ccccc2)[C@H](C(=O)OC)[C@H]1C | inactive | – |
| C/C=C\C=C\C(=O)N1CC2(CC(c3cccc(NC(=O)/C(C)=C\C)c3)=NO2)C[C@H]1C(N)=O (stereo partly drawn) | 3.55 µM (active) | – |
| Cc1cccc(N2CCN(C(=O)c3cccc(N4C(=O)C5C6C=CC(C6)C5C4=O)c3)CC2)c1C (stereo not drawn) | inactive | – |
| CC(=O)OCCN(CCCn1c(-c2ccncc2)nc2ccccc21)c1nc(-c2ccc(C)cc2)cs1 | inactive | – |
| CCOC(=O)c1csc(CCNC(=O)c2oc3c(Cl)cc(C)cc3c2C)n1 | inactive | – |
| CSc1ccc(S(=O)(=O)N2CCC(C(=O)NCCc3ccccc3)CC2)cc1 | inactive | – |
| O=C(Nc1nnc(C2=COCCO2)o1)c1ccc([N+](=O)[O-])s1 | inactive | – |
| O=C(C1CCC(=O)N(C2CC2)C1)N1CCN(c2ccc(Cl)cc2)CC1 (stereo not drawn) | inactive | – |
| CCOC(=O)c1cccc(NC(=O)C2CCN(c3ncnc4c3nc3n4CCCCC3)CC2)c1 | – | 0.194% [at 0.46 µM, 0% is enzyme alone, no compound] (inactive) |
| Brc1c(CSc2nncc3ccccc23)nc2ccccn12 | 4.47 µM (active) | – |
| COc1ccc(OCc2cc(C(=O)N3CCCC3)no2)c2ccccc12 | inactive | – |
| CCCNC(=O)c1ccc(N2CCC3(CC2)CC(c2ccc(Cl)cc2)=NO3)c([N+](=O)[O-])c1 | inactive | – |
| CC(C)(C)NC(=O)Cn1nnc(-c2ccccc2Cl)n1 | inactive | – |
| Cc1ccc(C)c(OCc2cc(C(=O)N3CCN(c4cnccn4)CC3)no2)c1 | inactive | – |
| COC(=O)c1ccc(CN2CCCC(C(=O)Nc3cccc(-n4cnnn4)c3)C2)cc1 (stereo not drawn) | inactive | – |
| O=C(NCC(=O)N1CCN(c2ncc(C(F)(F)F)cc2Cl)CC1)c1ccc(Br)o1 | inactive | – |
| C/C(=N\NC(=O)c1ccoc1C)c1ccccc1O | inactive | – |
| Nc1cccc(S(=O)(=O)Nc2ccc(SC(F)F)cc2)c1 | 14.1 µM (active) | – |
| O=C(CCCCCn1c(=S)[nH]c2ccsc2c1=O)NC1CCCCC1 | – | 13.9% [at 0.46 µM, 0% is enzyme alone, no compound] (inactive) |
| Cc1cc2c(cc1S(=O)(=O)NCc1ccc(Cl)cc1)OCC(=O)N2 | inactive | – |
| CC/C=C/C(=O)N1CC2(CC(c3cccc(NC(=O)CC)c3)=NO2)C[C@H]1C(N)=O (stereo partly drawn) | inactive | – |
| O=C(NCCN1CCN(C(=O)c2cccc([N+](=O)[O-])c2)CC1)C(=O)NCc1ccc(Cl)cc1 | inactive | – |
| CCOc1ccccc1N1C(=O)CC(Sc2nccc(C)n2)C1=O (stereo not drawn) | inactive | – |

| Compound | Potency | activation |
| --- | --- | --- |
| CCCCC(=O)Nc1ccccc1N1CCN(c2ccc(F)cc2)CC1 | – | -1.04% [at 11.5 µM, 0% is enzyme alone, no compound] (inactive) |
| Cc1cc(NC(=O)c2ccco2)c(=O)n(Cc2c(F)cccc2Cl)c1 | inactive | – |
| CCC(C)C(=O)Nc1ccccc1N1CCN(c2ccc(F)cc2)CC1 (stereo not drawn) | inactive | – |
| NC(=S)c1ccc(C(N)=S)o1 | 15.8 µM (active) | – |
| CCc1nnc(NC(=O)c2c(O)c3c([nH]c2=O)CCCC3)s1 | inactive | – |
| CCc1ccccc1OCC(=O)Nc1ccc2c(c1)OCCO2 | inactive | – |
| CCN(C(=O)C1CCCN(c2nc(-c3ccc(OC)cc3)no2)C1)c1ccc(OC)cc1 (stereo not drawn) | inactive | – |
| CC/C(O)=N\S(=O)(=O)c1ccc(N=NN(C)C)cc1 | inactive | – |
| COc1ccc(C(=O)NCC(=O)N/N=C/c2cccnc2)cc1 | – | 0.538% [at 0.46 µM, 0% is enzyme alone, no compound] (inactive) |
| COc1cc(/C=N\Nc2nc(-c3cccs3)c(NC(C)=O)s2)ccc1O | 11.2 µM (active) | – |
| O=C(c1ccccc1)N1CCN(C(=O)c2cc3nc(-c4ccccc4)cc(C(F)(F)F)n3n2)CC1 | inactive | – |
| O=C(Nc1ccc(Cl)cc1)c1cccc(OC(=S)N2CCOCC2)c1 | inactive | – |
| COCc1cc(=O)n2[nH]c(C)c(-c3ccccc3)c2n1 | – | -8.06% [at 11.5 µM, 0% is enzyme alone, no compound] (inactive) |
| CSc1ccc(S(=O)(=O)Nc2cccc(F)c2)cc1 | inactive | – |
| CSc1nc2ccc(S(=O)(=O)N3CCc4ccccc43)cc2s1 | 2.24 µM (active) | – |
| O=[N+]([O-])c1ccc2c(c1)Nc1nc3ccccc3nc1N2 | inactive | – |
| COCCNc1cc(-c2ccccc2)nc2cc(-c3cccc(F)c3)nn12 | inactive | – |
| COc1ccccc1-c1nnc(SCC(=O)Nc2cc(C)on2)o1 | inactive | – |
| COc1ccc(N(C(=O)c2snc(C(N)=O)c2N)C(C(=O)NC2CCCC2)c2ccc(C)o2)c(OC)c1 (stereo not drawn) | inactive | – |
| CCOc1cc(/C=N/Nc2cc(C)nc3ccc(C)cc23)ccc1O | inactive | – |
| O=C(O)c1cccc2c1C(=O)N(C1CCCC1)C2 | inactive | – |
| COc1ccc(CCNS(=O)(=O)c2cc3c(cc2C)NC(=O)CO3)cc1OC | inactive | – |
| Cc1cccc(CSc2nc3c(c(=O)n2C)SCC3)c1 | 15.8 µM (active) | – |
